For 40 sequences, binding signal results are on record in article PMC13541613, “GHT-SELEX demonstrates unexpectedly high intrinsic sequence specificity and complex DNA binding of many human transcription factors”.

Sequence of ZNF721 DBD1 (Q8TF20 17-449): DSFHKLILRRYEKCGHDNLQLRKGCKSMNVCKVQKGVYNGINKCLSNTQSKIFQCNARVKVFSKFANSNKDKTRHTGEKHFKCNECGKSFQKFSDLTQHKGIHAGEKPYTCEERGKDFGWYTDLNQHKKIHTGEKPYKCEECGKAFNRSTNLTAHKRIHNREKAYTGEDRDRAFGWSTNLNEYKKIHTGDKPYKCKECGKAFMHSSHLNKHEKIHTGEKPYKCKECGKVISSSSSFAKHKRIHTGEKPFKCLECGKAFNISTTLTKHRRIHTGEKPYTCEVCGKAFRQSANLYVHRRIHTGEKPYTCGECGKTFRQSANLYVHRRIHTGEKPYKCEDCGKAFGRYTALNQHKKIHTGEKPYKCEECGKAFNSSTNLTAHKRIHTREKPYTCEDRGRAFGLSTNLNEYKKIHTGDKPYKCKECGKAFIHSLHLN
Sequence of ZNF721 DBD2 (Q8TF20 383-911): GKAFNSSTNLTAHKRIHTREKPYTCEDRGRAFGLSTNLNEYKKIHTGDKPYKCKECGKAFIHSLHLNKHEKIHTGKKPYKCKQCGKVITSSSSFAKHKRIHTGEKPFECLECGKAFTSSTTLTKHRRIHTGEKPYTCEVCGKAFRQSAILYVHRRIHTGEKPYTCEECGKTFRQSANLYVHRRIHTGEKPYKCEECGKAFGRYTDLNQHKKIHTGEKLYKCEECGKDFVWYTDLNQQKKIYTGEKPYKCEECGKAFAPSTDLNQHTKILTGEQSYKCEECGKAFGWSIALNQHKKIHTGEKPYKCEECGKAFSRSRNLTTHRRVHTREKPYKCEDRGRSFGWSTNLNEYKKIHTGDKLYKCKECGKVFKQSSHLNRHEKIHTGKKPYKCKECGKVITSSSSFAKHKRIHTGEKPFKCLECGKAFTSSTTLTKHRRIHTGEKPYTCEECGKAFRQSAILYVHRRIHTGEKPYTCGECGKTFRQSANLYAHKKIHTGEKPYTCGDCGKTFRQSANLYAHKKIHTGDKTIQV
Sequence of ZNF721 full-length (Q8TF20 other isoform, or with tags, fused parts or gaps): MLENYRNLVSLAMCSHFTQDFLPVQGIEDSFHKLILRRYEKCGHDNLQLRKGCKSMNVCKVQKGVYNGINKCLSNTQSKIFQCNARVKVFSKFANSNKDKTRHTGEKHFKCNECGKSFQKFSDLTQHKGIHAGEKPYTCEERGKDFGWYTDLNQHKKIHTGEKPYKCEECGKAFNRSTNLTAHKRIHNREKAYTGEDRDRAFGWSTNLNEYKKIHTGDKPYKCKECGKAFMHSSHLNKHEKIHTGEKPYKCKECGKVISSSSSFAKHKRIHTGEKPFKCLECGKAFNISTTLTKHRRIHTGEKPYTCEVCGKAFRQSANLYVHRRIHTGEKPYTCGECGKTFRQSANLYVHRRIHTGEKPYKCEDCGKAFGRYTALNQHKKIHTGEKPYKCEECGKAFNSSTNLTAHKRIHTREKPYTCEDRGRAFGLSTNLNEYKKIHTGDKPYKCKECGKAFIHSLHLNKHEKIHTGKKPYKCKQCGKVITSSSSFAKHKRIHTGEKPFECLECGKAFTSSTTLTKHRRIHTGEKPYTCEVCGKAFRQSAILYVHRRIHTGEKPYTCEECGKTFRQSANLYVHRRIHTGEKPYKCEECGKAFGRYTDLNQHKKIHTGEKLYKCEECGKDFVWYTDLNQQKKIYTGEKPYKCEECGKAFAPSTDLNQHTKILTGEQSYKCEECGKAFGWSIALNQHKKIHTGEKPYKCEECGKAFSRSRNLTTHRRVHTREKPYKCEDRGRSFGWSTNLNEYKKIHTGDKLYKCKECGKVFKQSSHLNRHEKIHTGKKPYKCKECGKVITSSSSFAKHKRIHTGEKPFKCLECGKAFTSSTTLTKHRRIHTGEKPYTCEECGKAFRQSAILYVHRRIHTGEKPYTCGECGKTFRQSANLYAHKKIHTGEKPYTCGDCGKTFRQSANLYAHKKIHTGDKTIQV

The target of the first test is ZNF721 full-length (Homo sapiens, UniProt Q8TF20-2 1-923). Nature of the test: HT-SELEX; 20 mM HEPES pH 7, 140 mM KCl, 5 mM NaCl, 1 mM K2HPO4, 2 mM MgSO4, 100 uM EGTA, ZnSO4, 0.1% Tween20; room temperature, 1 h; high values mean tight binding. Particulars: protein: ivt; tags: eGFP (N-terminal); dsDNA, one strand shown. The essentials:
(§1)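 A tagged transcription factor, either full-length or its DNA-binding-domain fragment, was made in HEK293 lysate or cell-free extract, immobilised on beads and incubated with a randomized 40-base DNA library for 1 h at room temperature in HEPES/KCl low-stringency buffer containing Tween20. Washed beads were heat-eluted, and the bound DNA was PCR-amplified over successive cycles and Illumina-sequenced at ~3 million 60 bp reads per sample. The binding signal is the relative k-mer count in selected reads, where a higher value means tighter binding.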
AGGGTGGGTG had a binding signal of 0.158 relative 10-mer count.

Take CCCCAACCAC: the binding signal is 0.156 relative 10-mer count.

Take CCACCACACC: the binding signal amounted to 0.148 relative 10-mer count.

For the sequence ACCCCCCCAC, the binding signal is 0.169 relative 10-mer count.

Sequence ACAAAAAAAG gave a binding signal of 0.12 relative 10-mer count.

In turn, CCACCACCCA registered a binding signal of 0.222 relative 10-mer count.

In turn, CGCACCACCC gave a binding signal of 0.108 relative 10-mer count.

In the case of AAAAAAGCAT, the binding signal was 0.343 relative 10-mer count.

Take GGGCGGGGGA: the binding signal stood at 0.122 relative 10-mer count.

As for CTCCCCCCTC, the binding signal worked out at 0.108 relative 10-mer count.

Sequence AAAAAAAAAC registered a binding signal of 0.134 relative 10-mer count.

Consider ACCGCCCACC, for which the binding signal was 0.152 relative 10-mer count.

Turning to CCCCCCGACC, the binding signal was 0.147 relative 10-mer count.

Sequence GGGGGCGGGA returned a binding signal of 0.119 relative 10-mer count.

As for ACCCACCCTC, the binding signal is 0.132 relative 10-mer count.

Take AAAAAGCATC: the binding signal was found to be 0.123 relative 10-mer count.

For the sequence GGGGCGGGGA, the binding signal was found to be 0.131 relative 10-mer count.

As to GCCCCGCCCC, the binding signal is 0.124 relative 10-mer count.

In turn, GCAAAAAAAA returned a binding signal of 0.118 relative 10-mer count.

CTCCCTCCCC had a binding signal of 0.143 relative 10-mer count.

On to AGCATACCCA, for which the binding signal amounted to 0.391 relative 10-mer count.

Take CCACCCCTCC: the binding signal is 0.209 relative 10-mer count.

In turn, AAAGCAGTAC showed a binding signal of 0.156 relative 10-mer count.

CCCGACCCCC registered a binding signal of 0.178 relative 10-mer count.

The sequence CCGAAAAAAG came in with a binding signal of 0.106 relative 10-mer count.

The sequence CCCCCTCCGC displayed a binding signal of 0.124 relative 10-mer count.

Turning to CCTCCACCCC, the binding signal came out at 0.263 relative 10-mer count.

Sequence AGCCCACCCC yielded a binding signal of 0.12 relative 10-mer count.

On to AGGATACCCT, for which the binding signal stood at 0.106 relative 10-mer count.

CCCCCACTCC: the binding signal is 0.14 relative 10-mer count.

ATGTGTATGA: the binding signal worked out at 0.12 relative 10-mer count.

In the case of AAGCGTATCC, the binding signal was 0.108 relative 10-mer count.

Turning to CCCACCACGC, the binding signal was found to be 0.108 relative 10-mer count.

Sequence AAAAGCATAC displayed a binding signal of 0.149 relative 10-mer count.

ACACCCACCC yielded a binding signal of 0.171 relative 10-mer count.

Sequence CCCACCCCAA had a binding signal of 0.151 relative 10-mer count.

Take CCCCGCCGCC: the binding signal turned out to be 0.175 relative 10-mer count.

On to CCAAAAAAAA, for which the binding signal is 0.211 relative 10-mer count.

As to CCCACCCCAG, the binding signal stood at 0.114 relative 10-mer count.

Sequence CCCCCCTCAC registered a binding signal of 0.103 relative 10-mer count.

In the next test the target is ZNF721 DBD1 (Homo sapiens, UniProt Q8TF20-2 29-461). Described as above. Particulars: protein: ivt; tags: eGFP (N-terminal); dsDNA, one strand shown. Summed up:
as §1
On to AGGGTGGGTG, for which the binding signal turned out to be 0.0094 relative 10-mer count.

CCCCAACCAC came in with a binding signal of 0.00665 relative 10-mer count.

In the case of CCACCACACC, the binding signal amounted to 0.00537 relative 10-mer count.

For the sequence ACCCCCCCAC, the binding signal worked out at 0.00697 relative 10-mer count.

Regarding ACAAAAAAAG, the binding signal is 0.0121 relative 10-mer count.

CCACCACCCA: the binding signal is 0.0105 relative 10-mer count.

Sequence CGCACCACCC had a binding signal of 0.00381 relative 10-mer count.

AAAAAAGCAT returned a binding signal of 0.0588 relative 10-mer count.

In turn, GGGCGGGGGA displayed a binding signal of 0.00482 relative 10-mer count.

Take CTCCCCCCTC: the binding signal is 0.00605 relative 10-mer count.

AAAAAAAAAC: the binding signal turned out to be 0.00229 relative 10-mer count.

Regarding ACCGCCCACC, the binding signal stood at 0.005 relative 10-mer count.

The sequence CCCCCCGACC showed a binding signal of 0.00482 relative 10-mer count.

GGGGGCGGGA had a binding signal of 0.00537 relative 10-mer count.

In turn, ACCCACCCTC came in with a binding signal of 0.00541 relative 10-mer count.

AAAAAGCATC came in with a binding signal of 0.0262 relative 10-mer count.

The sequence GGGGCGGGGA yielded a binding signal of 0.00633 relative 10-mer count.

Sequence GCCCCGCCCC yielded a binding signal of 0.00436 relative 10-mer count.

In the case of GCAAAAAAAA, the binding signal was 0.0105 relative 10-mer count.

Consider CTCCCTCCCC, for which the binding signal was found to be 0.00927 relative 10-mer count.

With AGCATACCCA, the binding signal was determined as 0.0246 relative 10-mer count.

As to CCACCCCTCC, the binding signal worked out at 0.0108 relative 10-mer count.

For the sequence AAAGCAGTAC, the binding signal was found to be 0.0228 relative 10-mer count.

With CCCGACCCCC, the binding signal came to 0.00628 relative 10-mer count.

CCGAAAAAAG returned a binding signal of 0.016 relative 10-mer count.

Take CCCCCTCCGC: the binding signal is 0.00725 relative 10-mer count.

Take CCTCCACCCC: the binding signal was found to be 0.0117 relative 10-mer count.

For the sequence AGCCCACCCC, the binding signal stood at 0.00583 relative 10-mer count.

AGGATACCCT returned a binding signal of 0.00527 relative 10-mer count.

Consider CCCCCACTCC, for which the binding signal came out at 0.00665 relative 10-mer count.

ATGTGTATGA returned a binding signal of 0.124 relative 10-mer count.

Regarding AAGCGTATCC, the binding signal worked out at 0.0756 relative 10-mer count.

Regarding CCCACCACGC, the binding signal turned out to be 0.00408 relative 10-mer count.

AAAAGCATAC showed a binding signal of 0.0247 relative 10-mer count.

With ACACCCACCC, the binding signal was determined as 0.0105 relative 10-mer count.

On to CCCACCCCAA, for which the binding signal was found to be 0.00642 relative 10-mer count.

For CCCCGCCGCC, the binding signal stood at 0.00541 relative 10-mer count.

Take CCAAAAAAAA: the binding signal amounted to 0.0171 relative 10-mer count.

As for CCCACCCCAG, the binding signal amounted to 0.00321 relative 10-mer count.

CCCCCCTCAC registered a binding signal of 0.00482 relative 10-mer count.

For another test, the target named is ZNF721 DBD2 (Homo sapiens, UniProt Q8TF20-2 395-923). The test is described as above. Particulars: protein: ivt; tags: eGFP (N-terminal); dsDNA, one strand shown. Summed up:
as §1
With AGGGTGGGTG, the binding signal turned out to be 0.00515 relative 10-mer count.

Take CCCCAACCAC: the binding signal turned out to be 0.00515 relative 10-mer count.

Take CCACCACACC: the binding signal worked out at 0.00587 relative 10-mer count.

With ACCCCCCCAC, the binding signal worked out at 0.00695 relative 10-mer count.

ACAAAAAAAG gave a binding signal of 0.0533 relative 10-mer count.

The sequence CCACCACCCA gave a binding signal of 0.00671 relative 10-mer count.

For the sequence CGCACCACCC, the binding signal is 0.00695 relative 10-mer count.

Turning to AAAAAAGCAT, the binding signal was 0.067 relative 10-mer count.

As for GGGCGGGGGA, the binding signal worked out at 0.00216 relative 10-mer count.

CTCCCCCCTC registered a binding signal of 0.00336 relative 10-mer count.

Sequence AAAAAAAAAC came in with a binding signal of 0.0808 relative 10-mer count.

ACCGCCCACC: the binding signal is 0.00204 relative 10-mer count.

Sequence CCCCCCGACC came in with a binding signal of 0.00288 relative 10-mer count.

On to GGGGGCGGGA, for which the binding signal was determined as 0.00144 relative 10-mer count.

On to ACCCACCCTC, for which the binding signal worked out at 0.00647 relative 10-mer count.

In turn, AAAAAGCATC displayed a binding signal of 0.0225 relative 10-mer count.

Regarding GGGGCGGGGA, the binding signal was found to be 0.00264 relative 10-mer count.

Take GCCCCGCCCC: the binding signal is 0.00156 relative 10-mer count.

GCAAAAAAAA: the binding signal came to 0.056 relative 10-mer count.

CTCCCTCCCC had a binding signal of 0.00312 relative 10-mer count.

AGCATACCCA had a binding signal of 0.366 relative 10-mer count.

Sequence CCACCCCTCC registered a binding signal of 0.00491 relative 10-mer count.

AAAGCAGTAC came in with a binding signal of 0.0905 relative 10-mer count.

Sequence CCCGACCCCC returned a binding signal of 0.00144 relative 10-mer count.

In turn, CCGAAAAAAG showed a binding signal of 0.0415 relative 10-mer count.

In turn, CCCCCTCCGC registered a binding signal of 0.00372 relative 10-mer count.

The sequence CCTCCACCCC came in with a binding signal of 0.00455 relative 10-mer count.

AGCCCACCCC showed a binding signal of 0.0209 relative 10-mer count.

For the sequence AGGATACCCT, the binding signal came to 0.171 relative 10-mer count.

In turn, CCCCCACTCC yielded a binding signal of 0.00288 relative 10-mer count.

ATGTGTATGA yielded a binding signal of 0.0018 relative 10-mer count.

As for AAGCGTATCC, the binding signal was determined as 0.00863 relative 10-mer count.

On to CCCACCACGC, for which the binding signal stood at 0.00539 relative 10-mer count.

The sequence AAAAGCATAC had a binding signal of 0.039 relative 10-mer count.

Sequence ACACCCACCC displayed a binding signal of 0.00336 relative 10-mer count.

As for CCCACCCCAA, the binding signal stood at 0.00575 relative 10-mer count.

Consider CCCCGCCGCC, for which the binding signal worked out at 0.0012 relative 10-mer count.

The sequence CCAAAAAAAA yielded a binding signal of 0.0966 relative 10-mer count.

With CCCACCCCAG, the binding signal is 0.00156 relative 10-mer count.

CCCCCCTCAC returned a binding signal of 0.00443 relative 10-mer count.
